{"source": "PubChem BioAssay AID1347416", "about": "(National Center for Advancing Translational Sciences (NCATS), 2020)", "note": "The campaign covered roughly 4,100 compounds. About 1,600 (39%) were called active. Another 25% or so got no clear call; they are omitted. Calls come from the whole dose curve; as a rule, active = well fitted inhibition curve with a large enough effect; inconclusive = small, poorly fitted or top-dose-only effect; inactive = no such curve, though single readings can be large or run the other way. Some of the results follow. Entries that show only a call come without a potency. Potency is the fitted concentration of half-maximal effect."}
{"test": "qHTS Validation assay for Inhibitors of Plasmodium falciparum Dd2 growth in vitro; note: nearly all actives have a fitted effect of over 70% in size", "details": "P. falciparum Dd2 in RBCs, SYBR Green growth, 72 h; series mostly up to 28.7 µM", "summary_of_the_method": "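P. falciparum Dd2-infected red blood cells (2.5% hematocrit, 0.3% parasitemia) grown 72 h at 37 °C under 5% O2 with compounds in a titration, 29 uM to 0.5 nM final. Growth read as SYBR Green-1 fluorescence after ~16 h lysis; artesunate 300 nM as positive control.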"}
{"compound": "Cc1ccc(S(=O)(=O)N2CCC(C(=O)NCC3CC3)CC2)cc1", "Potency": "inactive"}
{"compound": "CCc1nn2cc(C(=O)c3cc(C)ccc3O)cnc2c1-c1ccc(F)cc1", "Potency": "9.44 µM (active)"}
{"compound": "CC(C)CCN(CCC(C)C)CC(O)Cn1c2ccccc2c(=O)c2ccccc21", "note": "(stereo not drawn)", "Potency": "1.88 µM (active)"}
{"compound": "CN(C1CCCCC1)S(=O)(=O)c1ccc2c(c1)c(=O)c(C(=O)N1CCN(c3ccccc3F)CC1)cn2C", "Potency": "inactive"}
{"compound": "CC(=O)C1=C(c2ccc(Br)cc2)N(C(C)=O)n2c(nnc2C2CCCCC2)S1", "Potency": "2.99 µM (active)"}
{"compound": "CN1CC2(CCN(S(=O)(=O)c3ccc(C#N)cc3)CC2)CC1C(=O)N1CCOCC1", "note": "(stereo not drawn)", "Potency": "inactive"}
{"compound": "COc1cc(OC)c(NC(=O)n2ncc3cc(Cl)ccc32)cc1Cl", "Potency": "inactive"}
{"compound": "CCN(CC)c1cc(C)c2cc(NC(=O)/C=C/c3cc(OC)c(OC)c(OC)c3)ccc2n1", "Potency": "4.73 µM (active)"}
{"compound": "Cc1ccccc1OCC(=O)Nc1ccccc1C(=O)OCc1cc(=O)n2ccsc2n1", "Potency": "inactive"}
{"compound": "O[C@H]1[C@H](NCC2CCCCC2)[C@H]2CO[C@H](O2)[C@@H]1N1CCC(Cc2ccccc2)CC1", "Potency": "1.37 µM (active)"}
{"compound": "COc1ccc(C(=O)OCCc2cc3ccccc3c(=O)o2)cc1", "Potency": "inactive"}
{"compound": "CCN1C(=O)C2CC3(CCN(C(=O)CCc4nc5ccccc5[nH]4)CC3)CN2C1=O", "note": "(stereo not drawn)", "Potency": "inactive"}
{"compound": "COc1ccc(-c2nn(-c3ccc(F)cc3)c(OC(C)=O)c2-c2ccc(NC(C)=O)cc2)cc1OC", "Potency": "15 µM (active)"}
{"compound": "Nc1ccc2oc(-c3ccc4nc[nH]c4c3)nc2c1", "Potency": "13.3 µM (active)"}
{"compound": "O=C(O)c1ccc(S(=O)(=O)N(Cc2cccs2)CC2CCCO2)cc1", "note": "(stereo not drawn)", "Potency": "inactive"}
{"compound": "O=C1Nc2ccc(-c3ccc(Cl)cc3)cc2C(=O)N2CCN(C(=O)c3ccccc3)C[C@H]12", "Potency": "inactive"}
{"compound": "O=c1[nH]c(N2CCOCC2)nc2c1CCN(Cc1ccccc1Br)CC2", "Potency": "15 µM (active)"}
{"compound": "Fc1ccc(Oc2nc(-c3ccccn3)nc3ccccc23)cc1", "Potency": "13.3 µM (active)"}
{"compound": "Cn1c(SCC(=O)N2c3ccccc3CCc3ccccc32)nnc1-c1cc2ccccc2cc1O", "Potency": "8.41 µM (active)"}
{"compound": "Nc1ncnc2c1ncn2[C@H]1O[C@@H](CNS(=O)(=O)NC(=O)c2cccc(-c3noc(-c4ccccc4F)n3)c2)[C@H](O)[C@@H]1O", "Potency": "inactive"}
{"compound": "Cc1oc2ccc(O)c(CN3CCCC(C)C3)c2c1C(=O)Nc1ccccc1", "note": "(stereo not drawn)", "Potency": "2.11 µM (active)"}
{"compound": "Cc1cccc(Cn2nnc3c(=O)[nH]c(C4CCCN(C(=O)c5ccc(C(C)(C)C)cc5)C4)nc32)c1", "note": "(stereo not drawn)", "Potency": "2.66 µM (active)"}
{"compound": "COc1ccc(C2Sc3ccccc3NC3=C2C(=O)c2ccccc23)c(OC)c1OC", "note": "(stereo not drawn)", "Potency": "0.75 µM (active)"}
{"compound": "CC1=C(C(=O)NCc2ccccn2)C2(CCC(C)CC2)OC1=O", "note": "(stereo not drawn)", "Potency": "inactive"}
{"compound": "CN(Cc1ccccc1)Cc1cc(C[C@@H]2CC[C@H](O)[C@@H](CNCc3ccccc3)O2)no1", "Potency": "4.73 µM (active)"}
{"compound": "CCOc1cccc(C2Nc3ccccc3-c3cc(C)nn32)c1O", "note": "(stereo not drawn)", "Potency": "inactive"}
{"compound": "Cc1noc(C)c1NC(=O)N1CCC(c2n[nH]c(=O)n2-c2ccccc2)CC1", "Potency": "inactive"}
{"compound": "COc1ccc(-c2c3c(nc4sc(C(=O)Nc5ccc(F)cc5)c(N)c24)CC(C)(C)CC3=O)cc1", "Potency": "0.944 µM (active)"}
{"compound": "CC1CCCN(Cc2c(O)ccc3c(=O)c(-c4ccccc4Cl)c(C(F)(F)F)oc23)C1", "note": "(stereo not drawn)", "Potency": "0.842 µM (active)"}
{"compound": "CN(C)c1ccnc(Nc2ccc(O)cc2)c1C#N", "Potency": "inactive"}
{"compound": "CC(O)CNCCNCc1c(OCc2ccccc2)ccc2ccccc12", "note": "(stereo not drawn)", "Potency": "8.41 µM (active)"}
{"compound": "CC1(C)[C@H]2CC[C@@H](CNC(=O)c3cccc4[nH]ccc34)[C@@H]1C2", "Potency": "inactive"}
{"compound": "COc1cccc(Nc2ccc3c(n2)C(C)(C(=O)NC2CCC2)CN(C)C3)c1", "note": "(stereo not drawn)", "Potency": "15.3 µM (active)"}
{"compound": "COc1cc(CN2CCC3(CC2)C(=O)NCN3Cc2ccc(Cl)cc2)ccc1F", "Potency": "inactive"}
{"compound": "Cc1cccc(CNC(=O)Cn2nc(C)c3nn(-c4ccc(Cl)cc4)c(C)c3c2=O)c1", "Potency": "inactive"}
{"compound": "Cc1ccc(NC(=O)CCS(=O)(=O)c2ccc(Br)cc2)c(C)c1", "Potency": "inactive"}
{"compound": "CC(=O)Nc1ccc(NC2=Nc3ccccc3N3C2=Nc2c(c(C)nn2-c2ccccc2)C3c2ccccc2)cc1", "note": "(stereo not drawn)", "Potency": "6.68 µM (active)"}
{"compound": "O=C(CN(C(=O)c1cccc([N+](=O)[O-])c1)C1CCCCC1)Nc1ccc(Cl)c([N+](=O)[O-])c1", "Potency": "13.3 µM (active)"}
{"compound": "CC(C)(C)N1C(=O)c2ccc(C(=O)Nc3ccc(-c4nc5ccccc5[nH]4)cc3)cc2C1=O", "Potency": "6.68 µM (active)"}
{"compound": "C=C(C)COc1ccc(-c2[nH]ncc2Oc2ccccc2OCC)c(O)c1", "Potency": "2.99 µM (active)"}
{"compound": "O=c1cc(CSc2ccc(Cl)cc2)nc(-c2ccccn2)[nH]1", "Potency": "5.96 µM (active)"}
{"compound": "COc1cccc([S+](=O)([O-])N2CCC3(CC2)C(=NC2CCCCC2)NC(=O)N3c2cc(F)cc(F)c2)c1", "Potency": "inactive"}
{"compound": "COc1cccc(S(=O)(=O)N2CCC3(CC2)C(OC)C(=O)N3c2cccc(F)c2)c1", "note": "(stereo not drawn)", "Potency": "inactive"}
{"compound": "O=c1cc(-c2ccncc2)oc2c(-c3cccc(CO)c3)nccc12", "Potency": "inactive"}
{"compound": "COc1ccc(CN2CCCC(N3CCc4ccccc4C3)C2)c(O)c1", "note": "(stereo not drawn)", "Potency": "2.99 µM (active)"}
{"compound": "O=C(c1cccc2[nH]ccc12)N1CCCC(n2cc(-c3nc(C4CC4)no3)nn2)C1", "note": "(stereo not drawn)", "Potency": "inactive"}
{"compound": "CCCC(=O)NC(c1ccc(C(C)C)cc1)c1ccc2cccnc2c1O", "note": "(stereo not drawn)", "Potency": "13.3 µM (active)"}
{"compound": "CCc1nc(CN(C)C(C(=O)O)c2ccc(C(C)(C)C#N)cc2)no1", "note": "(stereo not drawn)", "Potency": "inactive"}
{"compound": "CCOc1ccccc1NC(=O)Nc1ccc2nc(N3CCN(C)CC3)cc(C)c2c1", "Potency": "1.33 µM (active)"}
{"compound": "O=C(Nc1cccc(-c2nnc3n2CCCC3)c1)c1ccoc1", "Potency": "inactive"}
{"compound": "Cc1ccc2c(CC(=O)Nc3ccccc3C(F)(F)F)coc2c1C", "Potency": "inactive"}
{"compound": "COCCCn1c(=N)c(C(=O)NCC2CCCO2)cc2c(=O)n3cc(C)ccc3nc21", "note": "(stereo not drawn)", "Potency": "inactive"}
{"compound": "COc1ccccc1NC(=O)C1=C(C)Nc2ncnn2C1c1ccccc1C(=O)O", "note": "(stereo not drawn)", "Potency": "inactive"}
{"compound": "CCOc1ccc(-c2nonc2NC(=O)c2ccc(C)cc2)cc1OCC", "Potency": "1.68 µM (active)"}
{"compound": "Cc1oc2ccc(O)c(CN3CCCCCC3)c2c1C(=O)Nc1cccc(Cl)c1C", "Potency": "0.842 µM (active)"}
{"compound": "O=C(Cc1ccccc1O)NCc1cccnc1Oc1ccc(F)cc1F", "Potency": "inactive"}
{"compound": "COC(=O)C1C2C=CC3(CN(Cc4cccs4)C(=O)C13)O2", "note": "(stereo not drawn)", "Potency": "inactive"}
{"compound": "CN(C)S(=O)(=O)N1CCC(N2C(=O)C(OCC3CC3)C23CCCCC3)CC1", "note": "(stereo not drawn)", "Potency": "inactive"}
{"compound": "Cc1cc(C)cc(N2CCN(c3cc(C4CC(O)C4)nc(C)n3)CC2=O)c1", "note": "(stereo not drawn)", "Potency": "inactive"}
{"compound": "C=CCOC(=O)C(C#N)c1nc2ccccc2nc1N1CCC(C(=O)OCC)CC1", "note": "(stereo not drawn)", "Potency": "2.37 µM (active)"}
{"compound": "COc1ccc(CNC(=O)C2=C(C)C(=O)OC23CCC(C)CC3)cc1", "note": "(stereo not drawn)", "Potency": "inactive"}
{"compound": "O=C1NC2(CCN(Cc3ccc(C(F)(F)F)cc3)CC2)COc2ccccc21", "Potency": "8.41 µM (active)"}
{"compound": "O=C(c1cc(C(F)(F)F)[nH]n1)N1CC[C@@H](c2ccc(F)cc2)[C@H](O)C1", "Potency": "inactive"}
{"compound": "CCOc1cc(C2c3c(oc4ccccc4c3=O)C(=O)N2Cc2ccc3c(c2)OCO3)ccc1O", "note": "(stereo not drawn)", "Potency": "inactive"}
{"compound": "COc1cccc(NC(=O)c2cccc3c(=O)c4c([nH]c23)CCCC4)c1", "Potency": "2.99 µM (active)"}
{"compound": "CCOC(=O)c1c(-c2ccccc2)oc2ccc(O)c(CN3CCCC3)c12", "Potency": "0.596 µM (active)"}
{"compound": "C=C(C)CSc1nc2sc3c(c2c(=O)n1C1CCCCC1)CCN(C)C3", "Potency": "2.37 µM (active)"}
{"compound": "CN1C(=O)CS(=O)(=O)C12CCN(C(=O)c1cc(F)ccc1Cl)CC2", "Potency": "inactive"}
{"compound": "CC(C)Oc1ccc(C(CCNCc2ccc(O)cc2)c2ccccc2)cc1", "note": "(stereo not drawn)", "Potency": "0.668 µM (active)"}
{"compound": "COCCN1CC2(CCCN(Cc3cc(C(C)(C)C)n[nH]3)C2)CCC1=O", "note": "(stereo not drawn)", "Potency": "inactive"}
{"compound": "CCC1(O)CCCN(c2ncc(C(C)(C)C(=O)O)c(N3CCOCC3)n2)C1", "note": "(stereo not drawn)", "Potency": "inactive"}
{"compound": "CC1CCCN(Cc2c(O)ccc3c(=O)c(Oc4ccc(C(C)(C)C)cc4)c(C(F)(F)F)oc23)C1", "note": "(stereo not drawn)", "Potency": "0.299 µM (active)"}
{"compound": "CN(CC1(C)CCOCC1)C(=O)c1ccoc1", "Potency": "inactive"}
{"compound": "COc1ccccc1NC(=O)c1nn(C)c2c1CS(=O)(=O)c1ccccc1-2", "Potency": "inactive"}
{"compound": "O=C(Nc1ccncc1)C1c2ccccc2Oc2ccccc21", "Potency": "inactive"}
{"compound": "O=C(CC1CCCN(c2cnn(CC3CC3)c(=O)c2)C1)N1CCN(c2ccccn2)CC1", "note": "(stereo not drawn)", "Potency": "inactive"}
{"compound": "Cc1csc2nc(COc3ccc(NC(=O)COc4ccccc4F)cc3)cc(=O)n12", "Potency": "inactive"}
{"compound": "CCOc1ccccc1C(=O)Nc1nc2c(s1)CC(C)CC2", "note": "(stereo not drawn)", "Potency": "inactive"}
{"compound": "O=C(c1ccccc1Cl)N1CCc2nc(-c3ccccc3)nc(-c3ccc(Cl)cc3)c2C1", "Potency": "inactive"}
{"compound": "O=c1[nH]c(C2CCCN(Cc3ccccn3)C2)nn1-c1ccc(Cl)cc1", "note": "(stereo not drawn)", "Potency": "2.37 µM (active)"}
{"compound": "CCN1CCN(c2cc(C)c3cc(NC(=O)c4cc(OC)c(OC)c(OC)c4)ccc3n2)CC1", "Potency": "1.33 µM (active)"}
{"compound": "CCOc1ccccc1C(=O)N1CCN(C(=O)c2nnn3c2COC(c2ccccc2)C3)CC1", "note": "(stereo not drawn)", "Potency": "16.8 µM (active)"}
{"compound": "COc1ccc(C(=O)N2CCC(n3cc(-c4nc(-c5ccccc5)no4)nn3)C2)cc1", "note": "(stereo not drawn)", "Potency": "inactive"}
{"compound": "C=CCOC(=O)C1=C[C@@H](c2ccc(C(F)(F)F)cc2)[C@H](CCCO)[C@@H](OCC)O1", "Potency": "7.5 µM (active)"}
{"compound": "COc1cccc(/C(C#N)=C/c2c(-c3ccc(Cl)cc3)nc3c(C)cccn23)c1", "Potency": "5.96 µM (active)"}
{"compound": "Cc1cc(C)n2nc(C(=O)N3CCN4C(=O)CN(C)C(=O)C4C3)cc2n1", "note": "(stereo not drawn)", "Potency": "inactive"}
{"compound": "CCOC(=O)c1noc2nc(C)n(CC(=O)NC(C)CC)c(=O)c12", "note": "(stereo not drawn)", "Potency": "inactive"}
{"compound": "COc1ccccc1Nc1cnc2ccc(-c3ccc(OC)c(OC)c3)nn12", "Potency": "1.53 µM (active)"}
{"compound": "COc1ccccc1CNC[C@@H]1C=C(C)[C@H](Cc2nc3c(C)cccc3[nH]2)C[C@H]1C(C)C", "Potency": "9.68 µM (active)"}
{"compound": "CCN(CC)CCNC(=O)C1CCCN(S(=O)(=O)c2ccccc2)CCC(=O)NCC1", "note": "(stereo not drawn)", "Potency": "inactive"}
{"compound": "O=C1CO[C@H]2CCN(Cc3ccc(O)cc3)CC[C@@H]2N1c1ccccc1", "Potency": "inactive"}
{"compound": "Cc1cc(N2CCN(C)CC2)nc2ccc(NC(=O)Nc3cccc(Cl)c3)cc12", "Potency": "4.22 µM (active)"}
{"compound": "OCCNc1nc(Nc2ccc(Br)cc2)nc2ccccc12", "Potency": "2.66 µM (active)"}
